Assay results published in PubChem BioAssay AID1159580 (chemical genetic matrix, 2015).
Where “and” joins values, the source holds several entries; their conditions need not be identical. Equal entries are not always repeated. The campaign covered roughly 5,500 compounds. About 2,000 (36%) were called active. Inconclusive results (about 18%) are left out. No stated cut-off is given here; in the data, active means normalized growth mostly below about 0.91 (no sharp cut-off); inconclusive means no clear call, values can overlap the other calls; inactive means mostly above about 0.92. The list shows a part of the results.

Experiment: chemical genetic growth profiling, strain panel (AID 1159580);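 further: tested at 20 µM; growth read once vehicle control cultures reached saturation at 30 °C; 1 = growth at the plate median or of vehicle wells; lower values mean less growth of the strain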
Conditions: growth OD

Measured: normalized growth

Cc1ccccc1C(OCCN(C)C)c1ccccc1 (stereo not given)
inactive: S. cerevisiae deletion strains, locus YJR075W, strain HOC1, active compounds read low 0.986 and 0.988 | S. cerevisiae deletion strains, locus YKL009W, strain mrt4, active compounds read low 0.999 | S. cerevisiae deletion strains, locus YKL068W, active compounds read low 0.996 | S. cerevisiae deletion strains, locus YKL085W, strain MDH1 (second series), active compounds read low 1 | S. cerevisiae deletion strains, locus YKL085W, strain MDH1, active compounds read low 1 | S. cerevisiae deletion strains, locus YKL160W, strain elf1, active compounds read low 1.01 | S. cerevisiae deletion strains, locus YKL190W, strain CNB1, active compounds read low 0.996 | S. cerevisiae deletion strains, locus YKR001C, strain vps1, active compounds read low 1.03 | S. cerevisiae deletion strains, locus YKR026C, strain gcn3, active compounds read low 1.01 | S. cerevisiae deletion strains, locus YKR091W, strain srl3, active compounds read low 1.01 | S. cerevisiae deletion strains, locus YLL001W, strain dnm1, active compounds read low 1 | S. cerevisiae deletion strains, locus YLL026W, active compounds read low 1.01 | S. cerevisiae deletion strains, locus YLL041C, strain sdh2, active compounds read low 0.998 | S. cerevisiae deletion strains, locus YLR027C, strain aat2, active compounds read low 0.994 | S. cerevisiae deletion strains, locus YLR039C, strain RIC1, active compounds read low 1.14 | S. cerevisiae deletion strains, locus YLR058C, strain SHM2, active compounds read low 0.996 | S. cerevisiae deletion strains, locus YLR102C, strain apc9, active compounds read low 1 | S. cerevisiae deletion strains, locus YLR113W, strain HOG1, active compounds read low 0.956 | S. cerevisiae deletion strains, locus YLR221C, strain rsa3, active compounds read low 1.01 | S. cerevisiae deletion strains, locus YLR258W, strain gsy2, active compounds read low 1 | S. cerevisiae deletion strains, locus YLR262C, strain YPT6 (second series), active compounds read low 1.05 | S. cerevisiae deletion strains, locus YLR262C, strain YPT6, active compounds read low 1.13 | S. cerevisiae deletion strains, locus YLR268W, strain sec22, active compounds read low 1.05 | S. cerevisiae deletion strains, locus YLR320W, strain mms22, active compounds read low 1.02 | S. cerevisiae deletion strains, locus YLR330W, strain CHS5, active compounds read low 1.01 | S. cerevisiae deletion strains, locus YLR342W, strain FKS1 (second series), active compounds read low 1 | S. cerevisiae deletion strains, locus YLR342W, strain FKS1, active compounds read low 1.03 | S. cerevisiae deletion strains, locus YLR357W, strain rsc2, active compounds read low 1.01 | S. cerevisiae deletion strains, locus YLR370C, strain arc18, active compounds read low 1 | S. cerevisiae deletion strains, locus YLR371W, strain rom2, active compounds read low 1.01 | S. cerevisiae deletion strains, locus YLR384C, strain iki3, active compounds read low 1.01 | S. cerevisiae deletion strains, locus YLR418C, strain cdc73, active compounds read low 0.94 | S. cerevisiae deletion strains, locus YML016C, strain PPZ1, active compounds read low 1 | S. cerevisiae deletion strains, locus YML032C, strain rad52, active compounds read low 1.01 | S. cerevisiae deletion strains, locus YML120C, strain ndi1, active compounds read low 1.01 | S. cerevisiae deletion strains, locus YML124C, strain tub3, active compounds read low 1 | S. cerevisiae deletion strains, locus YMR058W, strain fet3, active compounds read low 0.977 | S. cerevisiae deletion strains, locus YMR078C, strain ctf18, active compounds read low 1.01 | S. cerevisiae deletion strains, locus YMR125W, strain sto1, active compounds read low 1.01 | S. cerevisiae deletion strains, locus YMR129W, active compounds read low 1.01 | S. cerevisiae deletion strains, locus YMR205C, strain PFK2, active compounds read low 1.02 | S. cerevisiae deletion strains, locus YMR223W, strain ubp8, active compounds read low 0.997 | S. cerevisiae deletion strains, locus YMR231W, strain pep5, active compounds read low 0.998 | S. cerevisiae deletion strains, locus YMR263W, strain SAP30, active compounds read low 0.985 | S. cerevisiae deletion strains, locus YMR307W, strain GAS1, active compounds read low 1.01 | S. cerevisiae deletion strains, locus YNL067W, strain RPL9B, active compounds read low 0.994 | S. cerevisiae deletion strains, locus YNL071W, strain lat1, active compounds read low 1 | S. cerevisiae deletion strains, locus YNL128W, strain TEP1, active compounds read low 1 | S. cerevisiae deletion strains, locus YNL153C, strain GIM3, active compounds read low 1.01 | S. cerevisiae deletion strains, locus YNL175C, strain NOP13, active compounds read low 1 | S. cerevisiae deletion strains, locus YNL183C, strain NPR1, active compounds read low 0.945 | S. cerevisiae deletion strains, locus YNL197C, strain WHI3, active compounds read low 1 | S. cerevisiae deletion strains, locus YNL209W, strain ssb2, active compounds read low 1 | S. cerevisiae deletion strains, locus YNL224C, strain SQS1, active compounds read low 0.994 | S. cerevisiae deletion strains, locus YNL233W, strain BNI4, active compounds read low 1.01 | S. cerevisiae deletion strains, locus YNL248C, strain rpa49, active compounds read low 1.01 | S. cerevisiae deletion strains, locus YNL250W, strain rad50, active compounds read low 0.989 | S. cerevisiae deletion strains, locus YNL271C, strain bni1, active compounds read low 1.01 | S. cerevisiae deletion strains, locus YNL298W, strain CLA4, active compounds read low 1.03 | S. cerevisiae deletion strains, locus YNL307C, strain MCK1, active compounds read low 1.02 | S. cerevisiae deletion strains, locus YNL322C, strain KRE1 (second series), active compounds read low 1.03 | S. cerevisiae deletion strains, locus YNL322C, strain KRE1, active compounds read low 0.997 and 0.999 | S. cerevisiae deletion strains, locus YNR049C, strain mso1, active compounds read low 1.02 | S. cerevisiae deletion strains, locus YNR052C, strain pop2, active compounds read low 1.01 | S. cerevisiae deletion strains, locus YOL006C, strain TOP1, active compounds read low 0.986 | S. cerevisiae deletion strains, locus YOL012C, strain htz1 0.949 | S. cerevisiae deletion strains, locus YOL147C, strain pex11, active compounds read low 1.01 | S. cerevisiae deletion strains, locus YOR001W, strain rrp6, active compounds read low 0.994 | S. cerevisiae deletion strains, locus YOR061W, strain CKA2, active compounds read low 1 | S. cerevisiae deletion strains, locus YOR069W, strain VPS5, active compounds read low 1 | S. cerevisiae deletion strains, locus YOR070C, strain gyp1, active compounds read low 0.996 | S. cerevisiae deletion strains, locus YOR080W, strain dia2, active compounds read low 0.996 | S. cerevisiae deletion strains, locus YOR083W, strain WHI5 (second series), active compounds read low 1 | S. cerevisiae deletion strains, locus YOR083W, strain WHI5, active compounds read low 1.02 | S. cerevisiae deletion strains, locus YOR106W, strain vam3, active compounds read low 1.03 | S. cerevisiae deletion strains, locus YOR136W, strain idh2, active compounds read low 0.988 | S. cerevisiae deletion strains, locus YOR144C, strain elg1, active compounds read low 1 | S. cerevisiae deletion strains, locus YOR184W, strain ser1, active compounds read low 1.03 | S. cerevisiae deletion strains, locus YOR231W, strain MKK1, active compounds read low 0.961 | S. cerevisiae deletion strains, locus YOR265W, strain rbl2, active compounds read low 0.994 | S. cerevisiae deletion strains, locus YOR270C, strain vph1, active compounds read low 0.972 | S. cerevisiae deletion strains, locus YOR290C, strain snf2, active compounds read low 1.03 | S. cerevisiae deletion strains, locus YOR316C, strain cot1, active compounds read low 1 | S. cerevisiae deletion strains, locus YPL051W, strain arl3, active compounds read low 0.994 | S. cerevisiae deletion strains, locus YPL078C, strain atp4, active compounds read low 1 | S. cerevisiae deletion strains, locus YPL106C, strain sse1, active compounds read low 1.02 | S. cerevisiae deletion strains, locus YPL240C, strain hsp82, active compounds read low 0.982 | S. cerevisiae deletion strains, locus YPL241C, strain CIN2, active compounds read low 1 and 0.994 | S. cerevisiae deletion strains, locus YPL256C, strain CLN2, active compounds read low 0.933 | S. cerevisiae deletion strains, locus YPR119W, strain clb2, active compounds read low 1 | S. cerevisiae deletion strains, locus YPR141C, strain kar3, active compounds read low 0.994 | S. cerevisiae deletion strains, locus YPR163C, strain tif3, active compounds read low 1.01 | S. cerevisiae deletion strains, locus YPR167C, strain met16, active compounds read low 1 | S. cerevisiae deletion strains, strain wtn01, active compounds read low 1.02 | S. cerevisiae strains, strain wild type, active compounds read low 0.989
